DT40 TDP1 no CPT: qHTS for Inhibitors of human tyrosyl-DNA phosphodiesterase 1 (TDP1): qHTS in cells in absence of CPT | 15% of 420,000 active | DT40 Tdp1-/- hTDP1 cells, no CPT, ATP luminescence, 48 h | Potency, µM (highest dose often 46.2 µM), actives largely listed as inhibitors; also: nearly all actives have a fitted effect of over 55% in size
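Readout: luminescence from CellTiter-Glo after 30 min in the dark at RT. Cells: DT40 Tdp1-/- with stable hTDP1, 400/well. Exposure: compounds alone, ≥48 hr, 37 °C.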
HT1080-NT tox: qHTS for induction of synthetic lethality in tumor cells producing 2HG: qHTS for the HT-1080-NT fibrosarcoma cell line | HT-1080-NT fibrosarcoma viability, CellTiter-Glo ATP luminescence, 48 h | Potency, µM (highest dose often 46.1 µM), most hits filed as cytotoxic | 1.6% of 360,000 active | AID 686970, 2013;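 also: NT is the 2HG producing partner of a matched IDH1 knockdown line; nearly all actives have a fitted effect of over 55% in size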
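Viability by CellTiter-Glo luminescence after 48 h compound exposure at 37C of HT-1080-NT cells (750/well, RPMI, 5% FBS). % activity scaled between DMSO wells and medium-only wells, then curve-fitted and categorized by curve class.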
TDP1 cell CPT: qHTS for Inhibitors of human tyrosyl-DNA phosphodiesterase 1 (TDP1): qHTS in cells in presence of CPT; chicken DT40 Tdp1-/-;hTDP1 cells + 20 nM CPT, ATP luminescence, 48 h; Potency, µM (highest dose often 46.2 µM), hits mostly inhibitors; 12% of 420,000 active; AID 686979, 2013; also: nearly all actives have a fitted effect of over 55% in size
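Cell growth measured by CellTiter-Glo luminescence after a minimum 48 h, 37 C compound exposure with 20 nM CPT in Tdp1-knockout DT40 cells stably expressing hTDP1, seeded 400/well; qHTS titration format.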
IL-1B inflam inh: qHTS for Inhibitors of Inflammasome Signaling: IL-1-beta AlphaLISA Primary Screen | activity change, % at 57.5 µM | THP-1 LPS/ATP IL-1B secretion, AlphaLISA, 16 h; stronger effect = lower value | 4.7% of 360,000 active; in the data active = activity change below about -50%; inconclusive = mostly about -30% to -49%
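THP-1 cells pretreated 1 hr with compounds (up to 57.5 uM final), then stimulated with LPS (250 ng/mL final) plus ATP (1.25 mM final); secreted IL-1B measured by AlphaLISA after 16 hr, decreased signal indicating inhibition.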
HT1080 IDH1KD tx: qHTS for induction of synthetic lethality in tumor cells producing 2HG: qHTS for the HT-1080-IDH1KD cell line. 2% of 360,000 active. AID 686971, 2013. Potency, µM (series often up to 46.1 µM), most hits filed as cytotoxic. HT-1080 IDH1 knockdown viability, ATP luminescence, 48 h
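Knockdown cells (IDH1KD HT-1080) received compounds 2 h after plating at 750 cells/well and were kept 48 h at 37 °C in 5% FBS RPMI. A CellTiter-Glo luminescence read gave % activity for curve fitting.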
ELG1 DNA repair: qHTS screen for small molecules that inhibit ELG1-dependent DNA repair in human embryonic kidney (HEK293T) cells expressing luciferase-tagged ELG1; HEK293T ELG1-luciferase reporter, luminescence, 16 h; DNA damage induced by 5-fluorouridine; Potency, µM (titrated, usually from 46.1 µM), usual class: inhibitors; 2.3% of 330,000 active; AID 504467, 2011; also: nearly all actives have a fitted effect of over 55% in size
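Reporter activity after DNA damage by 5-fluorouridine is monitored. Compound-treated cells incubate 16 hr at 37 °C, then ONE-Glo is added for 30 min before luminescence reading.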
Hits are given with their value. Hits are enriched below; roughly 19% of the tested compounds scored in any of these assays. Unless noted, calls follow the shape of the dose curve; as a rule, active = well fitted curve in the direction sought with a large enough effect; inconclusive = small, poorly fitted or top-dose-only effect, or another doubt; inactive = no such curve, though single readings can be large; an effect the other way counts as inactive or inconclusive.

How did Cc1ccc(-c2nc3ccc(Cl)cn3c2Cc2cccc(Cl)c2)cc1 do in these assays?
DT40 TDP1 no CPT: 16.4µM; HT1080-NT tox: inconclusive; TDP1 cell CPT: inconclusive; IL-1B inflam inh: inactive; HT1080 IDH1KD tx: inconclusive

What do the screens show for `COc1ccccc1NC(=O)CN1CCC(n2nnc3cc(F)ccc32)CC1`?
DT40 TDP1 no CPT: inconclusive; HT1080-NT tox: inactive; TDP1 cell CPT: 16.4µM; IL-1B inflam inh: inactive; HT1080 IDH1KD tx: inactive; ELG1 DNA repair: 20.6µM

What do the screens show for `CN(C)S(=O)(=O)c1ccc(S(=O)(=O)NCc2cccs2)cc1`?
DT40 TDP1 no CPT: inactive; HT1080-NT tox: inactive; TDP1 cell CPT: inactive; IL-1B inflam inh: inactive; HT1080 IDH1KD tx: inactive; ELG1 DNA repair: inactive

How did CC1=C(C(=O)Nc2ccc(C)cc2C)C(c2ccc(O)cc2)n2nnnc2N1 (stereo unspecified) do in these assays?
DT40 TDP1 no CPT: inconclusive; TDP1 cell CPT: inactive

Results for CCOC(=O)N(C)c1c(CC)nc2c(OCc3ccc(S(C)(=O)=O)cc3)cccn12 ?
DT40 TDP1 no CPT: inactive; HT1080-NT tox: inactive; TDP1 cell CPT: inactive; IL-1B inflam inh: inactive; HT1080 IDH1KD tx: inactive

How did O=C(/C=C/c1ccc2c(c1)OCO2)c1ccc(F)cc1 do in these assays?
DT40 TDP1 no CPT: inconclusive; HT1080-NT tox: inactive; TDP1 cell CPT: inconclusive; IL-1B inflam inh: -74; HT1080 IDH1KD tx: inactive; ELG1 DNA repair: inconclusive

What do the screens show for `Cc1ccc(OCc2ccccc2Br)c([N+](=O)[O-])n1`?
DT40 TDP1 no CPT: inactive; HT1080-NT tox: inactive; TDP1 cell CPT: inactive; IL-1B inflam inh: inactive; HT1080 IDH1KD tx: inactive; ELG1 DNA repair: inconclusive

How did Cc1ccc(CNS(=O)(=O)c2c(C)[nH]c(C)c2C(=O)N2CCCC2)cc1 do in these assays?
DT40 TDP1 no CPT: inactive; HT1080-NT tox: inactive; TDP1 cell CPT: inactive; IL-1B inflam inh: inactive; HT1080 IDH1KD tx: inactive; ELG1 DNA repair: inactive

What do the screens show for `CCOC(=O)C1CCN(C(=O)c2ccc(C)c(NC(=O)c3nsc4ccccc34)c2)CC1`?
DT40 TDP1 no CPT: 23µM; TDP1 cell CPT: inconclusive

What do the screens show for `CCCCn1c(N)c(N(CC(C)C)C(=O)CSCc2cccc(C)c2)c(=O)[nH]c1=O`?
DT40 TDP1 no CPT: inactive; HT1080-NT tox: inactive; TDP1 cell CPT: inactive; IL-1B inflam inh: inactive; HT1080 IDH1KD tx: inactive; ELG1 DNA repair: inactive

Results for CCCCCCCC/C=C\CCCCCCCC(=O)NCCc1ccc(O)c(O)c1 ?
DT40 TDP1 no CPT: 2.9µM; HT1080-NT tox: 4.6µM; TDP1 cell CPT: 1µM; IL-1B inflam inh: inconclusive; HT1080 IDH1KD tx: 23µM; ELG1 DNA repair: inactive

Results for Cc1cccc(NC(=O)CSc2nc3ccc(NC(=O)COc4ccc(Cl)cc4)cc3s2)c1 ?
DT40 TDP1 no CPT: 6.5µM; TDP1 cell CPT: 7.3µM

Results for CCOc1ccc(NS(=O)(=O)c2c(C)nc3sc(C)c(C)n3c2=O)cc1 ?
DT40 TDP1 no CPT: inconclusive; TDP1 cell CPT: 18µM

Results for COc1ccc(CCNC(=O)Cc2cccc(C(F)(F)F)c2)cc1OC ?
DT40 TDP1 no CPT: inconclusive; HT1080-NT tox: inactive; TDP1 cell CPT: inactive; IL-1B inflam inh: inactive; HT1080 IDH1KD tx: inactive; ELG1 DNA repair: inactive

Results for COc1ccc(OCC(=O)Nc2nnc(C)s2)cc1 ?
DT40 TDP1 no CPT: inactive; HT1080-NT tox: inactive; TDP1 cell CPT: inactive; IL-1B inflam inh: inactive; HT1080 IDH1KD tx: inactive; ELG1 DNA repair: inconclusive

Results for CCOC(=O)c1c(C)[nH]c(C)c1C(=O)COC(=O)c1cc2ccccc2cc1O ?
DT40 TDP1 no CPT: 16.4µM; HT1080-NT tox: inactive; TDP1 cell CPT: inconclusive; IL-1B inflam inh: -67.0; HT1080 IDH1KD tx: inconclusive; ELG1 DNA repair: inconclusive
